This note sets out measurements from PubChem BioAssay (EPA / NIEHS).

Assay [1] concerns the target Transcription factor E2F1 (Homo sapiens) (UniProt Q01094). The assay can be described thus: ATG_E2F_CIS: Attagene CIS-FACTORIAL HepG2 Assay for human E2F Transcription Factor 1 (AID 2282935). The settings on record: HepG2 Attagene cis-reporter, E2F reporter RNA transcripts; actives raise or lower the signal. An outline of the steps: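 Cis-element reporter mRNA induction in transiently transfected HepG2, 24 h exposure. Activity fitted in both directions relative to DMSO negative control.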

Assay [2] in a line: ATG_M_61_CIS: Attagene CIS-FACTORIAL HepG2 Assay for M61 Transcription Factor (Internal Marker) (AID 2282937). Conditions: HepG2 Attagene CIS-FACTORIAL M61 internal marker reporter; actives raise or lower the signal. A digest of the protocol:
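Readout: fluorescent reporter mRNA fragments resolved by capillary electrophoresis after RT-PCR. Transiently transfected human HepG2 cells carried MRTU constructs reporting endogenous TF activity; 24 h chemical exposure; gain or loss of signal fitted relative to DMSO.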

Assay [3] is described as follows: ATG_EGR_CIS: Attagene CIS-FACTORIAL HepG2 Assay for human Early Growth Response 1 (EGR1) (AID 2282938). The settings on record: HepG2 Attagene CIS-FACTORIAL EGR reporter mRNA; actives raise or lower the signal. A digest of the protocol:
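Read-out: fluorescent reporter-mRNA fragments resolved by capillary electrophoresis after RT-PCR, 24 h post-dose in transiently transfected HepG2. Endogenous transcription-factor activity reported via cis-element-regulated reporter units; gain or loss fitted relative to DMSO.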

Assay [4] is described as follows: ATG_M_19_CIS: Attagene CIS-FACTORIAL HepG2 Assay for M19 Transcription Factor (Internal Marker) (AID 2282939). The settings on record: HepG2 Attagene CIS-FACTORIAL M19 internal marker reporter; actives raise or lower the signal. A digest of the protocol: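 HepG2 cells transiently transfected with cis-regulated multiple reporter transcription units were dosed for 24 h; reporter mRNA was quantified by RT-PCR, 6-FAM primer-extension labelling, HpaI digestion and capillary electrophoresis, with bidirectional fitting against DMSO baseline.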

The nature of assay [5]: ATG_ERE_CIS: Attagene CIS-FACTORIAL HepG2 Assay for Estrogen Response Element (ERE) (AID 2282940). The settings on record: HepG2 ERE cis-reporter, Attagene RNA transcript; actives raise or lower the signal. An outline of the steps: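 HepG2 cells transiently transfected with cis-promoter-driven multiplexed reporter transcription units report endogenous TF activity. After 24 h compound exposure, reporter mRNA is quantified by RT-PCR with capillary electrophoresis fluorescence; bidirectional fitting versus DMSO baseline.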

The nature of assay [6]: ATG_Ets_CIS: Attagene CIS-FACTORIAL HepG2 Assay for human Erythroblast Transformation Specific (ETS) (AID 2282941). Conditions: HepG2 ETS cis-reporter transcription, actives raise or lower the signal. A digest of the protocol: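 HepG2 cells transiently transfected with cis-promoter reporter transcription units were dosed for 24 h; reporter mRNA was measured by RT-PCR, 6-FAM primer extension, HpaI digestion and capillary electrophoresis, with bidirectional fitting against DMSO baseline.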

For assay [7], the target named is Hepatocyte nuclear factor 3-beta (Homo sapiens) (UniProt Q9Y261). The assay can be described thus: ATG_FoxA2_CIS: Attagene CIS-FACTORIAL HepG2 Assay for human Forkhead box A2 (FOXA2) (AID 2282942). The settings on record: HepG2 cis-reporter transcription factor activity, 24 h; actives raise or lower the signal. A digest of the protocol: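 Readout: fluorescent reporter transcripts resolved by capillary electrophoresis after RT-PCR. Transiently transfected HepG2, 24 h compound exposure, endogenous TF activity at cis promoter elements. Gain or loss of signal fitted relative to DMSO.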
Chain of Hepatocyte nuclear factor 3-beta (Homo sapiens) (Q9Y261 whole entry, looked up): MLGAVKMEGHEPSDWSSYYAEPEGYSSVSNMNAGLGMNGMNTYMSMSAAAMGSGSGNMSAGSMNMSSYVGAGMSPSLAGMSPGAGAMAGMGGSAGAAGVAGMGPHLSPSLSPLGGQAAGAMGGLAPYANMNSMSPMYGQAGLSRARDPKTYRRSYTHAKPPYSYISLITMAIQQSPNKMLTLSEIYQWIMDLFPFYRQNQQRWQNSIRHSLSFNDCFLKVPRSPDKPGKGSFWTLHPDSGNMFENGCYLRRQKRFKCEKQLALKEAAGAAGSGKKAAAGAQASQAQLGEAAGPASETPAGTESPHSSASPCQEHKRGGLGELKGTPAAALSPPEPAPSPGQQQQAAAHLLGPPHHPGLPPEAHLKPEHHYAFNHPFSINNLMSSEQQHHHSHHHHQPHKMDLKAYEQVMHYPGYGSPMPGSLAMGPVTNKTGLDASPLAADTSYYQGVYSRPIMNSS

Assay [8] is described as follows: ATG_FoxO_CIS: Attagene CIS-FACTORIAL HepG2 Assay for human Forkhead box O (FoxO) (AID 2282943). Conditions: HepG2 Attagene cis-reporter, FoxO element, mRNA; actives raise or lower the signal. A digest of the protocol:
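Human hepatoma HepG2 cells carry transiently introduced reporter transcription units controlled by cis promoter elements. Chemical treatment lasted 24 h, and mRNA signal was compared with DMSO.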

The nature of assay [9]: ATG_GATA_CIS: Attagene CIS-FACTORIAL HepG2 Assay for human GATA Binding Protein (AID 2282944). The settings on record: HepG2 GATA cis-element reporter, Attagene multiplex mRNA; actives raise or lower the signal. An outline of the steps: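 HepG2 cells transiently transfected with multiplexed cis-element reporter units reflecting endogenous transcription factor activity; reporter mRNA measured after 24 h dosing by RT-PCR, 6-FAM labeling, HpaI digestion and capillary electrophoresis. Bidirectional fitting versus DMSO baseline.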

A short description of assay [10]: ATG_E_Box_CIS: Attagene CIS-FACTORIAL HepG2 Assay for human Enhancer Box (E-box) (AID 2282936). Conditions: HepG2 E-box cis-reporter transcription, actives raise or lower the signal. An outline of the steps: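 Cells: HepG2 (human liver), transient MRTU transfection. Exposure 24 h. RNA → oligo(dT) RT → PCR → 6-FAM label → HpaI → CE. Activity fitted both directions relative to DMSO.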

Values joined by “and” are separate entries in the source; they are usually repeats but may differ in a detail not shown here. Equal entries are not always repeated. The source holds several records for some structures; these can differ, active in one and inactive in another. Active and inactive are the calls of the source. Rule for the calls: active = hit-call score of the fitted dose curve at least 0.9, where 1 is the maximum; inactive = score below 0.9.

Chain of Transcription factor E2F1 (Homo sapiens) (Q01094 whole entry, looked up): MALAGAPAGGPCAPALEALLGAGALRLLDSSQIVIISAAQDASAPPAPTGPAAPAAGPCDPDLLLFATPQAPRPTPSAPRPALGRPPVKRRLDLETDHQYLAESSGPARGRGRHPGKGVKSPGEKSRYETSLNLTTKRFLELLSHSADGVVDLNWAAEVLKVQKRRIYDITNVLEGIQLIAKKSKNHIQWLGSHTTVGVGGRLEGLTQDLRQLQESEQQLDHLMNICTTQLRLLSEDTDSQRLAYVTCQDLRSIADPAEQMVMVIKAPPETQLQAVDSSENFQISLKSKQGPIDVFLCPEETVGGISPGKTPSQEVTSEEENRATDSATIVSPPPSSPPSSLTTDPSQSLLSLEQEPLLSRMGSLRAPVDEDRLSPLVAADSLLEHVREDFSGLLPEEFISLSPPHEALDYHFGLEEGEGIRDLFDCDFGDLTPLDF

For `CCCCCCCCSCc1cc(C)c(O)c(CSCCCCCCCC)c1`, the call in assay [1], in [2], in assay [3], in assay [4], in [5] and in [6] was inactive. Also, the compound was classed as inactive in assay [7], in [8] and in [9].
As for `Nc1ccc(O)c(N)c1`, the result in assay [1], in assay [2], in [3], in assay [4], in assay [5] and in assay [6] was inactive. The compound was classed as inactive in assay [7], in assay [8] and in [9].
Usually AC50 stands for the concentration giving half of the maximal activity seen. Take `OCCN1CCOCC1`: the compound was called inactive in assay [1], in assay [2], in assay [3], in assay [4], in assay [6] and in [7]. Besides, the result in assay [8] and in assay [9] was inactive. The half-maximal activity concentration (AC50) in assay [5] was 21.4 µM (active).
With `C[C@H](CCC(=O)O)[C@H]1CC[C@H]2[C@@H]3CC[C@@H]4C[C@H](O)CC[C@]4(C)[C@H]3CC[C@]12C`, the half-maximal activity concentration (AC50) in [1] was 25.3 µM (active); in assay [3], 25.2 µM (active); in assay [4], 169 µM (active); in assay [7] it was 170 µM (active). The compound was called inactive in [2], in assay [5], in assay [6], in assay [8] and in assay [9].
As for `Nc1cc([N+](=O)[O-])ccc1C(=O)O`, the call in [1], in [2], in assay [3], in [4], in assay [5] and in assay [7] was inactive. The compound was classed as inactive in assay [8] and in [9].
`C=C(C)C(=O)OCCC[Si](OC)(OC)OC`: the call in assay [1], in assay [2], in assay [3], in [4], in assay [5] and in assay [6] was inactive. The outcome in [7], in assay [8] and in [9] was inactive.
Turning to `C#C[C@]1(O)CC[C@H]2[C@@H]3CCc4cc(O)ccc4[C@H]3CC[C@@]21C`, the AC50 was 41.2 µM (active) and 29.9 µM (active) in assay [10]; 171 µM (active) in [4]; 100 µM (active) in assay [6]; 180 µM (active) and 72.5 µM (active) and 50.9 µM (active) in assay [8]; 139 µM (active) and 142 µM (active) in assay [9]. Besides, the result in assay [10], in assay [2], in [3], in assay [4], in assay [6] and in assay [7] was inactive. Besides, the compound was classed as inactive in assay [8] and in [9].
With `NC(=O)c1cccnc1`, the outcome in assay [1], in assay [2], in assay [3], in [4], in [5] and in assay [7] was inactive. Also, the call in assay [8] and in assay [9] was inactive.
On to `CCC(C)C1CCCCC1=O` (stereo not drawn), for which the call in assay [1], in assay [2], in [3], in [4], in assay [5] and in [7] was inactive. Moreover, the compound was classed as inactive in assay [8] and in assay [9].
Turning to `CCCCCC#CC(=O)OC`, the compound was called inactive in [1], in [2], in assay [3], in [4], in assay [5] and in [6]. Besides, the call in assay [8] and in [9] was inactive.
For `CC1=CCC(C(C)(C)O)CC1` (stereo not drawn), the compound was called inactive in assay [1], in assay [2], in assay [3], in assay [4], in assay [5] and in assay [6]. The outcome in assay [7], in assay [8] and in assay [9] was inactive.
For the compound `CC(C)=CC(=O)O`, the outcome in assay [10], in assay [2], in assay [3], in [4], in assay [6] and in assay [7] was inactive. For the same compound, the compound was classed as inactive in assay [8] and in assay [9]. Besides, the AC50 in [5] was 7.06 µM (active).
On to `CC1(C)[C@H](C=C(Cl)Cl)[C@H]1C(=O)OCc1cccc(Oc2ccccc2)c1`, for which the result in [10], in assay [2], in assay [3], in [4], in assay [5] and in assay [6] was inactive. In addition, the compound was called inactive in assay [7], in [8] and in assay [9].
Consider `Brc1cc(Br)cc(Br)c1`, for which the compound was called inactive in assay [1], in [2], in assay [3], in assay [4], in assay [5] and in assay [6]. The outcome in assay [7], in [8] and in assay [9] was inactive.
Regarding `O=C(O)c1ccco1`, the compound was classed as inactive in [1], in assay [2], in assay [3], in assay [4], in assay [5] and in [6]. Moreover, the call in [7], in assay [8] and in assay [9] was inactive.
In the case of `NC(N)=S`, the compound was classed as inactive in assay [1], in assay [2], in assay [3], in [4], in [5] and in assay [6]. The compound was classed as inactive in assay [7], in assay [8] and in [9].
For the compound `COc1ccc2[nH]cc(CCNC(C)=O)c2c1`, the compound was classed as inactive in assay [1], in assay [2], in assay [3], in assay [4], in [5] and in assay [6]. For the same compound, the compound was called inactive in assay [8] and in assay [9].
Regarding `CC(=O)CC(=O)N(C)C`, the call in assay [1], in assay [2], in assay [3], in assay [4], in [5] and in assay [6] was inactive. Also, the outcome in assay [7], in assay [8] and in assay [9] was inactive.
In the case of `CCCCCCCCCCCCCC(=O)OCC`, the result in [1], in [2], in [3], in [4], in assay [5] and in assay [6] was inactive. For the same compound, the compound was classed as inactive in assay [7], in assay [8] and in assay [9].
For the compound `CC1=CC[C@@H]2C[C@H]1C2(C)C`, the call in assay [1], in assay [2], in assay [3], in assay [4], in [5] and in [6] was inactive. The call in assay [7], in assay [8] and in assay [9] was inactive.
As for `N=C1N=C(N)c2ccccc21`, the call in assay [1], in assay [2], in [3], in assay [4], in assay [6] and in [8] was inactive. Also, the compound was called inactive in [9]. Moreover, the AC50 in assay [5] was 18.1 µM (active).
With `CCCC[N+](C)(CCCC)CCCC`, the compound was called inactive in assay [1], in assay [2], in assay [3], in assay [4], in [5] and in assay [6]. The outcome in assay [7], in assay [8] and in assay [9] was inactive.
Consider `CC1=CC[C@@H](C(C)(C)O)CC1`, for which the outcome in assay [1], in [2], in assay [3], in assay [4], in [5] and in assay [7] was inactive. For the same compound, the call in [8] and in assay [9] was inactive.
As for `C=C(C)C(=O)OCCOCCOC(=O)C(=C)C`, the compound was called inactive in assay [1], in assay [2], in assay [3], in [4], in [5] and in assay [6]. Also, the result in assay [7], in assay [8] and in [9] was inactive.
Consider `CCCCOC(=O)C(C)OC(=O)CCC` (stereo not drawn), for which the outcome in [1], in [2], in assay [3], in [4], in [5] and in assay [6] was inactive. Also, the compound was called inactive in assay [8] and in assay [9].
Consider `CCCc1ccc(O)cc1`, for which the result in assay [10], in assay [2], in assay [3], in assay [4], in assay [6] and in assay [7] was inactive. For the same compound, the compound was called inactive in assay [8] and in [9]. For the same compound, in assay [5], the AC50 is 26.8 µM (active).
As to `O=C1CCC(=O)N1`, the call in [1], in [2], in assay [3], in [4], in assay [5] and in [8] was inactive. The result in assay [9] was inactive.
As to `CN(C)CCC=C1c2ccccc2CCc2ccccc21`, the compound was classed as inactive in assay [1], in assay [2], in [4], in [5], in [7] and in [8]. In addition, in [9], the compound was classed as inactive. The concentration at half-maximal activity (AC50) in assay [3] was 41 µM (active).
As for `CC(=O)c1ccc(O)cc1`, the compound was called inactive in [1], in assay [2], in assay [3], in [4], in [6] and in [8]. For the same compound, the compound was called inactive in assay [9]. In addition, the AC50 in assay [5] was 26.5 µM (active).
